Assay [1] is described as follows: qHTS of pediatric cancer cell lines to identify multiple opportunities for drug repurposing: Confirmatory screen for TC32 cells (AID 1347118).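 Further: cells exposed to compound for 48 h before the read; nearly all actives have a fitted effect of over 65% in size.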 The gist of the method: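 TC32 cells, 500-1,000/well in growth medium, compound-treated 48 h at 37 °C; viability from CellTiter-Glo luminescence. Primary screen: MIPE 11-point (0.78 nM–46 µM final), NPC 8-point (0.59 nM–46 µM final); confirmatory at 11-point dilutions.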

The nature of assay [2]: qHTS of pediatric cancer cell lines to identify multiple opportunities for drug repurposing: Confirmatory screen for MG 63 (6-TG R) cells (AID 1347119). Further: nearly all actives have a fitted effect of over 55% in size. The gist of the method: (§1)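 Cells (500-1,000/well) rested 5 h, then received compounds for 48 h; metabolically active cells were measured by CellTiter-Glo luminescence. Final concentrations spanned up to 46 µM (MIPE, 11-point) or 0.59 nM-46 µM (NPC, 8-point) in primary screens, 11-point in follow-ups.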
A general note: Quantitative high-throughput screening tests each substance at several concentrations.

Assay [3] in a line: qHTS of pediatric cancer cell lines to identify multiple opportunities for drug repurposing: Confirmatory screen for control Hh wild type fibroblast cells (AID 1347121). Further: nearly all actives have a fitted effect of over 70% in size. The gist of the method:
as §1

Assay [4] can be described thus: qHTS of pediatric cancer cell lines to identify multiple opportunities for drug repurposing: Confirmatory screen for Rh41 cells (AID 1347123).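 Further: 48 h compound exposure; nearly all actives have a fitted effect of over 60% in size.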 The gist of the method: as §1
A short description of assay [5]: qHTS of pediatric cancer cell lines to identify multiple opportunities for drug repurposing: Confirmatory screen for RD cells (AID 1347124).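 Further: cells exposed to compound for 48 h before viability readout; nearly all actives have a fitted effect of over 65% in size.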 In a few lines:
as §1

Assay [6] in a line: qHTS of pediatric cancer cell lines to identify multiple opportunities for drug repurposing: Confirmatory screen for Rh18 cells (AID 1347125). Further: nearly all actives have a fitted effect of over 55% in size. In a few lines: as §1
Assay [7] in a line: qHTS of pediatric cancer cell lines to identify multiple opportunities for drug repurposing: Confirmatory screen for Rh30 cells (AID 1347126). Further: nearly all actives have a fitted effect of over 55% in size. The gist of the method: as §1
Assay [8] can be described thus: qHTS of pediatric cancer cell lines to identify multiple opportunities for drug repurposing: Confirmatory screen for Saos-2 cells (AID 1347127). Further: nearly all actives have a fitted effect of over 60% in size. The gist of the method: as §1
The nature of assay [9]: qHTS of pediatric cancer cell lines to identify multiple opportunities for drug repurposing: Confirmatory screen for OHS-50 cells (AID 1347128).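 Further: compound exposure lasted 48 h at 37 degrees C; nearly all actives have a fitted effect of over 55% in size.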 In a few lines: as §1
Assay [10] is described as follows: qHTS of pediatric cancer cell lines to identify multiple opportunities for drug repurposing: Confirmatory screen for SK-N-SH cells (AID 1347129).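 Further: cells exposed to compound for 48 h before viability read; nearly all actives have a fitted effect of over 60% in size.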 In a few lines:
as §1

Inconclusive results are not listed. Calls of active or inactive are those of the source. The call rests on the fitted dose curve; in most records, active means well fitted curve in the direction sought with a large enough effect; inconclusive means small, poorly fitted or top-dose-only effect, or another doubt; inactive means no such curve, though single readings can be large; an effect the other way counts as inactive or inconclusive.

Drawing on PubChem BioAssay (NCATS), this text covers Potency for 20 compounds.
Potency means the concentration at half of the fitted maximal effect.

`CCCCC(CC)CN=C(N)NC(N)=NCCCCCCN=C(N)NC(N)=NCC(CC)CCCC` (configuration not stated): the Potency is 8.27 µM (active) in [1]; 2.93 µM (active) in assay [2]; 2.93 µM (active) in assay [3]; 7.37 µM (active) in assay [4]; 1.04 µM (active) in assay [5]; 13.1 µM (active) in assay [6]. Moreover, the Potency is 1.47 µM (active) in assay [7], 16.5 µM (active) in assay [8], 13.1 µM (active) in assay [9] and 11.8 µM (active) in assay [10].

On to `CC(=O)OCC(=O)[C@@]1(O)[C@H](C)C[C@H]2[C@@H]3CCC4=CC(=O)C=C[C@]4(C)[C@@]3(F)[C@@H](O)C[C@@]21C`, for which the Potency in assay [1] was 18.5 µM (active). In assay [10], the Potency entry was “inactive”.

As to `CC(=O)Oc1ccc2c(c1)CC[C@@H]1[C@@H]2CC[C@]2(C)[C@@H](O)CC[C@@H]12`, the Potency in assay [1] was 6.57 µM (active). Moreover, the Potency entry in assay [3], in assay [4], in assay [5], in assay [6], in assay [7] and in assay [9] was “inactive” throughout.

As to `O=C(CCCN1CCC(O)(c2ccc(Br)cc2)CC1)c1ccc(F)cc1`, the values for the Potency in [1] and in assay [4] were 2.61 µM (active) and 18.5 µM (active), respectively. Moreover, the Potency entry in assay [2], in [3], in assay [6] and in assay [8] was “inactive” in each case.

For the compound `CC(C)(C(=O)c1cccnc1)c1cccnc1`, in assay [1], the Potency is 3.29 µM (active). Further, the Potency result in [2], in assay [3], in [4], in assay [5], in assay [6] and in assay [7] was “inactive” throughout. For the same compound, the Potency result in assay [9] and in assay [10] was “inactive” in each case.

Take `NC(CO)(CO)CO`: the Potency in assay [1] was 11.7 µM (active). The Potency result in assay [2], in assay [3], in assay [4], in assay [5], in [6] and in assay [8] was “inactive” in each case. Besides, the Potency result in assay [9] and in assay [10] was “inactive” in each case.

Turning to `CCC(C(=O)OCCN(CC)CC)c1ccccc1` (configuration not stated), in assay [1], the Potency was 10.4 µM (active). Further, the Potency entry in assay [2], in assay [3], in assay [4], in [5], in assay [6] and in assay [7] was “inactive” in each case. In addition, the Potency entry in assay [8] and in [10] was “inactive” throughout.

With `C[C@]12C=CC(=O)C=C1[C@@H](F)C[C@@H]1[C@@H]2[C@@H](O)C[C@@]2(C)[C@H]1CC[C@]2(O)C(=O)CO`, the Potency entry in assay [1], in assay [2], in [3], in assay [5], in [6] and in assay [7] was “inactive” each time. Besides, the Potency entry in assay [9] and in assay [10] was “inactive” in each case.

As for `COc1c(C)c2c(c(O)c1C/C=C(\C)CCC(=O)O)C(=O)OC2`, the Potency is 1.17 µM (active) in [4], 1.31 µM (active) in [6], 1.31 µM (active) in [7] and 18.7 µM (active) in assay [10].

As to `COc1cc(C=C2CCC/C(=C\c3ccc(O)c(OC)c3)C2=O)ccc1O`, the Potency in assay [1] was 0.414 µM (active); in assay [2], 20.8 µM (active); in assay [4], 14.7 µM (active); in assay [5], 9.27 µM (active); in assay [7], 20.8 µM (active); in [8], 11.7 µM (active). Further, the Potency is 16.5 µM (active) in [9] and 18.7 µM (active) in assay [10]. Besides, the Potency entry in assay [3] was “inactive”.

With `CCCC(=O)O[C@]1(C(=O)CO)CC[C@H]2[C@@H]3CCC4=CC(=O)CC[C@]4(C)[C@H]3[C@@H](O)C[C@@]21C`, the Potency entry in assay [1], in [3], in [5], in assay [6], in assay [7] and in [9] was “inactive” throughout.

Regarding `CCCCC(=O)O[C@]1(C(=O)CO)CC[C@H]2[C@@H]3CCC4=CC(=O)CC[C@]4(C)[C@H]3[C@@H](O)C[C@@]21C`, the Potency result in assay [3], in assay [6], in assay [7], in assay [9] and in assay [10] was “inactive” throughout.

`COc1cccc2c1C(=O)c1c(O)c3c(c(O)c1C2=O)C[C@@](O)(C(=O)CO)C[C@@H]3O[C@H]1C[C@H](N)[C@H](O)[C@H](C)O1`: the Potency in assay [1] is 0.465 µM (active); in assay [2], 5.85 µM (active); in [4] it was 1.47 µM (active); in assay [5], 5.22 µM (active); in assay [6] it was 5.22 µM (active); in assay [9], 14.7 µM (active). In assay [10], the Potency was 1.32 µM (active).

Consider `OC[C@H]1O[C@@H](n2cnc3c(=S)nc[nH]c32)[C@H](O)[C@@H]1O`, for which the Potency is 2.33 µM (active) in [1], 10.4 µM (active) in [4], 4.65 µM (active) in assay [8] and 2.33 µM (active) in [9]. In addition, the Potency entry in assay [2], in assay [3] and in assay [5] was “inactive” throughout.

Consider `C[C@]12CCC(=O)C=C1CC[C@H]1[C@@H]3CC[C@](O)(C(=O)CO)[C@@]3(C)C[C@H](O)[C@@]12F`, for which the Potency result in assay [2], in assay [3], in [4], in assay [5], in assay [6] and in assay [8] was “inactive” in each case. For the same compound, the Potency result in assay [9] and in [10] was “inactive” each time.

As for `C[C@@H]1CN(CCCn2c3ccccc3c3ccccc32)C[C@H](C)N1`, the Potency entry in [2] was “inactive”. For the same compound, the figures for the Potency in [4], in assay [6] and in [7] were 16.5 µM (active), 26.1 µM (active) and 26.1 µM (active), respectively.

Consider `CCCCCCC[N+](CC)(CC)CCCCc1ccc(Cl)cc1`, for which the Potency is 13.1 µM (active) in [2]; 9.27 µM (active) in assay [3]; 13.1 µM (active) in assay [6]; 10.4 µM (active) in assay [7]; 11.7 µM (active) in [8]; 23.3 µM (active) in assay [9]. Besides, the Potency in assay [10] was 20.9 µM (active). The Potency result in assay [5] is “inactive”.

Regarding `CCOc1ccc2nc3cc(N)ccc3c(N)c2c1`, the results for the Potency in [1], in assay [4] and in assay [10] were 2.61 µM (active), 14.7 µM (active) and 14.8 µM (active), respectively. In addition, the Potency result in [2], in [6] and in assay [9] was “inactive” in each case.

Regarding `C[n+]1c2cc(N)ccc2cc2ccc(N)cc21` (tested in a mixture with another compound), the Potency in [1] was 5.85 µM (active); in [2] it was 14.7 µM (active); in assay [3], 7.37 µM (active); in [4], 5.22 µM (active); in assay [5], 0.657 µM (active); in assay [6] it was 5.85 µM (active). Moreover, the results for the Potency in assay [7], in assay [9] and in assay [10] were 6.57 µM (active), 9.27 µM (active) and 8.33 µM (active), respectively.

With `C=C1C[C@H]2[C@@H]3C=C(C)C4=CC(=O)CC[C@]4(C)[C@H]3CC[C@]2(C)[C@@]1(OC(C)=O)C(C)=O`, in assay [1], the Potency was 6.57 µM (active). In addition, the Potency entry in assay [2], in assay [3], in [5], in assay [6], in assay [7] and in [8] was “inactive” throughout. The Potency result in assay [9] and in assay [10] was “inactive” throughout.
